Drawing on the supplement of paper PMC6555819, this text covers PBM binding z-score for 39 sequences.

The subject of one experiment is THRa homodimer (NR concentration 90 nM). Briefly: PBM binding z-score (relative to random genomic background probes); higher = stronger binding; sequences stand for … in GC…GCGATTGACAGCGTAGAATGAAGG
In short, it runs like this:
(§1)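 The probes on custom Agilent 4×180K protein-binding microarrays were double-stranded, with 34-nt variable regions bearing direct-repeat seeds, single-nucleotide variants, half-site ablations and random human genomic background sequences. Incubation lasted 1 h with ligand-free nuclear receptor dimers in PBS pH 7.4, 2% milk, 0.02% Triton X-100, 1 mM DTT, 0.2 mg/mL BSA and 0.4 mg/ml salmon testes DNA. Antibodies against each partner (one per run) detected bound dimers, and fluorescence scans were regression-normalized. Binding z-scores take the random background probes as reference.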
Consider ATCGAAAGGTCGACGAGGAGAGTATACACCGTTT, for which the PBM binding z-score was -0.0264.

For the sequence CCTACTGGGCCAAAAAGGTAATTGATGCCGATAA, the PBM binding z-score is -0.602.

In turn, CGAACTAGGTCATCGAGGACAGTGAATACATTGA came in with a PBM binding z-score of 2.51.

The sequence TCTAGTTGGTCGCGGAGGTCACACACGACGGGTA registered a PBM binding z-score of 2.74.

For CGAACTAAGTCATCCAGGACAGTGAATACATTGA, the PBM binding z-score worked out at 1.1.

In turn, TCTGCTAGGTCAGGTGGTCAGCTAACGAGCTGCC came in with a PBM binding z-score of 0.331.

Take CGAACTAGGTCAACGACAGTGAATCTCCGCACGC: the PBM binding z-score was 1.08.

On to AGTAGCAGGCCAAGGGTCACTCAAGATTAGTCCG, for which the PBM binding z-score amounted to 0.326.

Turning to CCTCGGAGGACAACCGGAGGTCAGAGCTGCCAGA, the PBM binding z-score came out at 1.3.

TAGCCTAGGTCATTCAGGGGTCAGTATAGAAAGC showed a PBM binding z-score of 2.13.

In the case of CGTCCAAGGTCACCAGGTCAGTGAAAGCGACGTG, the PBM binding z-score amounted to 4.12.

Consider TATCCTAGGTCAGATCGGGCCAGTATACGCTATA, for which the PBM binding z-score was 0.858.

Turning to CGAACTAAGTCACCAGGACAGTGAAGAGGTTGGA, the PBM binding z-score was found to be 0.708.

Sequence CCTACTGGGCCAAGGTCATTGAGCAGTCAAAGCA showed a PBM binding z-score of 2.18.

As to CCTACTGGGCCAATAAGGTCATTGATGCCGATAA, the PBM binding z-score was determined as 3.44.

As to TCTGCTGGGTCAACGATGGTCAGCTAATCTGCTA, the PBM binding z-score was -0.44.

The sequence GCTAGTAGGTCAGTAAAAGGTCACACACCGGTCG came in with a PBM binding z-score of 1.97.

In the case of TGTCAAAGCTCAAAGGTAACGTAAGTATCCACAC, the PBM binding z-score was -0.706.

GCTCGGAGGACAAGGTCACAGCTTTGTCCGTAGA showed a PBM binding z-score of 3.04.

Sequence CGAACTAGGTGATTGACAGGACAGTGAATAGTAA returned a PBM binding z-score of 0.252.

On to CCTACTGGGCCAAAGGACATTGATTCCAATGCTC, for which the PBM binding z-score was -0.145.

On to CGAACTAGGTCAAAGGACAGGGAAAGGCGACGTA, for which the PBM binding z-score stood at 0.631.

For the sequence AGTCAAAGTTGATCTAGGTAACGTAAGATATGCT, the PBM binding z-score is -0.0633.

CCTTACGGGTCACTGACAGGTCATAGCATTTGGA yielded a PBM binding z-score of 0.878.

In turn, TTACCGAGGTGAAAGGTCGTTGATGCACGCCTTG returned a PBM binding z-score of 0.983.

Take TCGAGTAGGTTACGTGGGCATTCAGGGATGAAGA: the PBM binding z-score was -0.426.

As for ATCGAAAGGTCGACGAGGTGAGTATGCACCGTTT, the PBM binding z-score was found to be 0.762.

TCGAGTGGGTTACGGGGGCATTCAGGGATGAAGA yielded a PBM binding z-score of 2.2.

Sequence TCTCGGAGGACACGAAGGTCAGCGCTTTCCAGAG registered a PBM binding z-score of 1.21.

Turning to CCTCGGAGGTCAGAAGGTCAGAGCTGTCCGCTTT, the PBM binding z-score came out at 0.451.

The sequence CCTACTGGGGCACGAAAGGTCATTGATTCAGTGA registered a PBM binding z-score of 0.632.

On to CGGCCAAGGTCAAAGGTCAGTGAAGAGATGACGG, for which the PBM binding z-score was 2.52.

Turning to AGCGAAAGGTCGAAGGTGAGTATACCCACCCGAA, the PBM binding z-score was -0.329.

As for AATACAGGGTCCTCGTAGGCCAGAGTACGCACAG, the PBM binding z-score was determined as 0.203.

In turn, AACGAAAGGTCGACGAGGTGAGTATACACCGTTT registered a PBM binding z-score of 0.519.

In the case of CAAACTAGGTCACAGAGGTCAAACTCCGTGCGTA, the PBM binding z-score was found to be 3.37.

Regarding ACTAGCAGGCCAAGGGTGACTCAAGATTAGTCCG, the PBM binding z-score was -0.521.

For TCGAGTAGGTTAGGGGGGCATTCAGGGATGAAGA, the PBM binding z-score is 2.28.

On to CAAACTAGGTCAAGAGGTCAAACTCCGCTTCCCG, for which the PBM binding z-score came out at 2.71.

For the next experiment, the system named is VDR:RXRa (NR concentration 270 nM, RXRa partner concentration 90 nM). Described as above. In short, it runs like this:
as §1
CGAACTAGGTCATCGAGGACAGTGAATACATTGA returned a PBM binding z-score of 6.12.

With CGAACTAAGTCATCCAGGACAGTGAATACATTGA, the PBM binding z-score is 0.524.

Take TCTGCTAGGTCAGGTGGTCAGCTAACGAGCTGCC: the PBM binding z-score amounted to 0.132.

In the case of CGAACTAGGTCAACGACAGTGAATCTCCGCACGC, the PBM binding z-score turned out to be 1.27.

CCTCGGAGGACAACCGGAGGTCAGAGCTGCCAGA yielded a PBM binding z-score of 1.9.

In the case of TAGCCTAGGTCATTCAGGGGTCAGTATAGAAAGC, the PBM binding z-score is 6.03.

CGTCCAAGGTCACCAGGTCAGTGAAAGCGACGTG showed a PBM binding z-score of 5.3.

With CGAACTAAGTCACCAGGACAGTGAAGAGGTTGGA, the PBM binding z-score was -0.118.

For CCTACTGGGCCAAGGTCATTGAGCAGTCAAAGCA, the PBM binding z-score is 3.07.

The sequence TCTGCTGGGTCAACGATGGTCAGCTAATCTGCTA returned a PBM binding z-score of 1.62.

GCTAGTAGGTCAGTAAAAGGTCACACACCGGTCG showed a PBM binding z-score of 4.99.

TGTCAAAGCTCAAAGGTAACGTAAGTATCCACAC: the PBM binding z-score turned out to be 0.171.

As to CCTACTGGGCCAAAGGACATTGATTCCAATGCTC, the PBM binding z-score was -0.439.

As to CCTTACGGGTCACTGACAGGTCATAGCATTTGGA, the PBM binding z-score was 5.38.

In the case of TTACCGAGGTGAAAGGTCGTTGATGCACGCCTTG, the PBM binding z-score came out at 3.72.

As for TCGAGTGGGTTACGGGGGCATTCAGGGATGAAGA, the PBM binding z-score amounted to 4.27.

The sequence AGCGAAAGGTCGAAGGTGAGTATACCCACCCGAA displayed a PBM binding z-score of 2.8.

For the sequence AATACAGGGTCCTCGTAGGCCAGAGTACGCACAG, the PBM binding z-score is -0.154.

On to AACGAAAGGTCGACGAGGTGAGTATACACCGTTT, for which the PBM binding z-score was 5.12.

In turn, TCGAGTAGGTTAGGGGGGCATTCAGGGATGAAGA gave a PBM binding z-score of 3.91.

In turn, CAAACTAGGTCAAGAGGTCAAACTCCGCTTCCCG had a PBM binding z-score of 6.49.

The next experiment deals with VDR homodimer (NR concentration 270 nM). Described as above. In short, it runs like this: as §1
The sequence ATCGAAAGGTCGACGAGGAGAGTATACACCGTTT registered a PBM binding z-score of 0.681.

As to CCTACTGGGCCAAAAAGGTAATTGATGCCGATAA, the PBM binding z-score was -0.646.

In the case of CGAACTAGGTCATCGAGGACAGTGAATACATTGA, the PBM binding z-score amounted to 2.73.

TCTAGTTGGTCGCGGAGGTCACACACGACGGGTA returned a PBM binding z-score of 2.63.

Turning to CGAACTAAGTCATCCAGGACAGTGAATACATTGA, the PBM binding z-score amounted to 0.0279.

For TCTGCTAGGTCAGGTGGTCAGCTAACGAGCTGCC, the PBM binding z-score was -0.539.

In turn, CGAACTAGGTCAACGACAGTGAATCTCCGCACGC gave a PBM binding z-score of 0.435.

With AGTAGCAGGCCAAGGGTCACTCAAGATTAGTCCG, the PBM binding z-score was 1.46.

In turn, CCTCGGAGGACAACCGGAGGTCAGAGCTGCCAGA yielded a PBM binding z-score of 1.41.

The sequence TAGCCTAGGTCATTCAGGGGTCAGTATAGAAAGC showed a PBM binding z-score of 4.47.

In the case of CGTCCAAGGTCACCAGGTCAGTGAAAGCGACGTG, the PBM binding z-score came out at 3.44.

Sequence TATCCTAGGTCAGATCGGGCCAGTATACGCTATA displayed a PBM binding z-score of 0.237.

Regarding CGAACTAAGTCACCAGGACAGTGAAGAGGTTGGA, the PBM binding z-score amounted to 0.106.

CCTACTGGGCCAAGGTCATTGAGCAGTCAAAGCA registered a PBM binding z-score of 2.65.

CCTACTGGGCCAATAAGGTCATTGATGCCGATAA had a PBM binding z-score of 2.76.

In the case of TCTGCTGGGTCAACGATGGTCAGCTAATCTGCTA, the PBM binding z-score is -0.395.

The sequence GCTAGTAGGTCAGTAAAAGGTCACACACCGGTCG showed a PBM binding z-score of 2.37.

Regarding TGTCAAAGCTCAAAGGTAACGTAAGTATCCACAC, the PBM binding z-score was -0.613.

In the case of GCTCGGAGGACAAGGTCACAGCTTTGTCCGTAGA, the PBM binding z-score is 1.96.

Sequence CGAACTAGGTGATTGACAGGACAGTGAATAGTAA gave a PBM binding z-score of 0.00262.

On to CCTACTGGGCCAAAGGACATTGATTCCAATGCTC, for which the PBM binding z-score was -0.13.

CGAACTAGGTCAAAGGACAGGGAAAGGCGACGTA: the PBM binding z-score was 0.464.

Consider AGTCAAAGTTGATCTAGGTAACGTAAGATATGCT, for which the PBM binding z-score is -0.278.

Sequence CCTTACGGGTCACTGACAGGTCATAGCATTTGGA gave a PBM binding z-score of 2.15.

The sequence TTACCGAGGTGAAAGGTCGTTGATGCACGCCTTG registered a PBM binding z-score of 1.47.

On to TCGAGTAGGTTACGTGGGCATTCAGGGATGAAGA, for which the PBM binding z-score is -0.34.

ATCGAAAGGTCGACGAGGTGAGTATGCACCGTTT yielded a PBM binding z-score of 1.03.

Turning to TCGAGTGGGTTACGGGGGCATTCAGGGATGAAGA, the PBM binding z-score stood at 3.66.

The sequence TCTCGGAGGACACGAAGGTCAGCGCTTTCCAGAG had a PBM binding z-score of 1.46.

Turning to CCTCGGAGGTCAGAAGGTCAGAGCTGTCCGCTTT, the PBM binding z-score came to 1.47.

On to CCTACTGGGGCACGAAAGGTCATTGATTCAGTGA, for which the PBM binding z-score was found to be 2.34.

Take CGGCCAAGGTCAAAGGTCAGTGAAGAGATGACGG: the PBM binding z-score is 3.31.

Consider AGCGAAAGGTCGAAGGTGAGTATACCCACCCGAA, for which the PBM binding z-score came out at 0.312.

With AATACAGGGTCCTCGTAGGCCAGAGTACGCACAG, the PBM binding z-score was 0.487.

On to AACGAAAGGTCGACGAGGTGAGTATACACCGTTT, for which the PBM binding z-score turned out to be 0.772.

In turn, CAAACTAGGTCACAGAGGTCAAACTCCGTGCGTA displayed a PBM binding z-score of 7.66.

On to ACTAGCAGGCCAAGGGTGACTCAAGATTAGTCCG, for which the PBM binding z-score is -0.791.

As for TCGAGTAGGTTAGGGGGGCATTCAGGGATGAAGA, the PBM binding z-score was determined as 3.28.

Regarding CAAACTAGGTCAAGAGGTCAAACTCCGCTTCCCG, the PBM binding z-score is 5.63.
